EPAC2 ag = EPAC2 (human) agonism; 360,000 compounds, 0.079% hits; Q8WZA2; AID 720711; Potency, µM (top dose mostly 154 µM), without a hit: at the highest dose activation, most hits filed as activators; EPAC2 activation, biochemical qHTS; response scale: 100% = 6.5 mM cAMP response; further: nearly all actives have a fitted effect of over 50% in size
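Readout is BODIPY fluorescence (480 nm excitation, 540 nm emission), which falls as labeled GDP is exchanged off Rap1B. EPAC2 at 100 nM acted on 250 nM RAP1B-BODIPY-GDP with 50 uM GDP present.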
Rango-impB inh = Rango-importin beta binding inhibition. Q14974. Rango CFP/YFP FRET sensor + importin beta, 45 min. Potency, µM (highest dose often 92.2 µM), for inactives: top-dose inhibition of complex formation. 340,000 compounds, 0.031% hits. AID 540263; calls by dose curve;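 further: 0% = DMSO wells and 100% = buffer wells lacking importin beta; nearly all actives have a fitted effect of over 15% in size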
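FRET biosensor Rango (snurportin 1 IBB between N-terminal EYFP and C-terminal Cerulean), 50 nM in PBS/1 mM DTT/0.02% Tween-20/0.1% BSA, preincubated 5 min RT with compound; 0.125 microM importin beta added, 45 min RT, CFP/YFP FRET ratio read.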
Rango dissoc inh = inhibition of RanGTP-driven Rango-importin beta dissociation. O95149+P62826. Biochemical FRET Rango-importin beta, RanGTP-induced dissociation. Potency, µM (highest dose often 46.1 µM), for the others: at the highest dose activity change, negative = inhibition. AID 540253. 340,000 compounds, 0.071% hits; calls by dose curve; further: % of control where 0% means no effect; nearly all actives have a fitted effect of over 45% in size
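Two FRET readings bracket the reaction: one 5 min after compound meets Rango–importin beta, another 45 min after RanGTP-RCC1 (0.6 uM Ran, 0.2 uM RCC1, 2 mM GTP) is added. Only the second defines inhibition.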
EPAC1 ag = EPAC1 (human) agonism | EPAC1 agonist qHTS, biochemical assay; response scale: 100% = response to 6.5 mM cAMP | Potency, µM (doses to about 154 µM), without a hit: at the top dose activation, usual class: activators | 360,000 compounds, 0.073% hits | AID 720707; further: nearly all actives have a fitted effect of over 60% in size
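Nucleotide exchange assay: 100 nM EPAC1 with 250 nM Rap1B loaded with BODIPY-GDP and 50 uM GDP, room temperature. Fluorescence (480/540 nm) read every 5 min for 30 min; signal change normalized to 6.5 mM cAMP as full agonist.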
EPAC1 antagonist = antagonists of human EPAC1; O95398; EPAC1 GEF assay, Rap1b-BODIPY-GDP exchange fluorescence; Potency, µM (series often up to 115 µM), without a hit: top-dose activity change, negative = inhibition, hits mostly inhibitors; 360,000 compounds, 0.14% hits;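 further: plate controls were vehicle for no effect and positive control for full effect; nearly all actives have a fitted effect of over 50% in size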
EPAC2 antag = EPAC2 (human) antagonism; Q8WZA2; EPAC2 GEF exchange of Rap1B-BODIPY-GDP, fluorescence; Potency, µM (top dose mostly 114 µM), without a hit: at the top dose activity, negative = inhibition, usual class: inhibitors; 360,000 compounds, 0.18% hits; further: on the % scale 0 is the no-effect control and ±100 the full control effect; nearly all actives have a fitted effect of over 45% in size
* marks the source's active call; other numbers are inactive results; ? = inconclusive; nt = no result given. The list is not random: actives were taken first. Their share in the collection is about 0.43%. Unless noted, the call rests on the fitted dose curve; in most records, active means well fitted curve in the direction sought with a large enough effect; inconclusive means small, poorly fitted or top-dose-only effect, or another doubt; inactive means no such curve, though single readings can be large; an effect the other way counts as inactive or inconclusive. Potency means the concentration at half of the fitted maximal effect.

SMILES	EPAC2 ag	Rango-impB inh	Rango dissoc inh	EPAC1 ag	EPAC1 antagonist	EPAC2 antag
CC(C)N1CCc2c(sc(NC(=O)c3ccc(S(=O)(=O)N4CCc5ccccc54)cc3)c2C(N)=O)C1	-27%	?	?	-12%	?	45µM*
CC(C)=CCCC(C)c1cc(C(=O)NCCc2ccc(O)cc2)c(N)s1 (stereo not given)	-2%	nt	nt	-2%	-5%	-14%
O=C(NCc1ccccc1)C1c2ccccc2OCC(=O)N1Cc1ccccc1 (stereo not given)	3%	nt	nt	4%	-3%	11%
COc1cccc(N2C(C(C)=O)=NN(c3ccccc3)C2c2ccc(N3CCOCC3)cc2)c1 (stereo not given)	6%	?	?	12%	2%	-3%
COc1ccc(C2N(c3ccc(Cl)cc3)N=C(C(C)=O)N(C)N2C(C)=O)cc1 (stereo not given)	13%	4%	-11%	5%	6%	20µM*
O=C(/C=C/c1ccccc1)c1c[nH]c2ccccc12	5%	-1%	8%	5%	-17%	4%

Screens as filed in PubChem.
